A selection: hits, their analogues and other compounds. The true share with any hit is near 3%.
Sm TGR inh: S. mansoni TGR enzyme inhibition. 3% of 360,000 active. Potency, µM (top dose mostly 114 µM), for the others: at the top dose activity change, negative = inhibition, usual class: inhibitors. AID 485364. purified TGR, DTNB reduction, TNB absorbance 405 nm. Q962Y6; active means well fitted inhibition curve with a large enough effect; inconclusive means small, poorly fitted or top-dose-only effect; inactive means no such curve, though single readings can be large or run the other way; further: on the % scale 0 is the no-effect control and ±100 the full control effect; nearly all actives have a fitted effect of over 60% in size
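Kinetic colorimetric format: TGR-catalysed, NADPH-driven DTNB reduction monitored via TNB absorbance. Enzyme dispensed at 20 nM; compound exposure 15 min at room temperature before reaction start.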
SARS PLP yeast: blocks SARS-CoV papain-like protease in a yeast assay | S. cerevisiae expressing SARS-CoV PLpro, growth rescue | Potency, µM (titrated, usually from 32.9 µM), inactives show top-dose activity, positive = growth rescue, actives largely listed as activators | 0.19% of 330,000 active | AID 485353; calls by dose curve; further: 0% is about no effect; nearly all actives have a fitted effect of over 55% in size
The depositor's hits bear a star. Potency means the concentration at half of the fitted maximal effect.

Results for Cc1nc2ccc(NC(=S)N3CCCC3)cc2nc1C ?
Sm TGR inh: -2%; SARS PLP yeast: -1%

Results for Cc1sc(NC(=O)c2ccco2)c(C(c2cccnc2)N2CCN(CCO)CC2)c1C (stereo not drawn) ?
Sm TGR inh: -24%; SARS PLP yeast: 2%

Results for Cc1ccc(C(C(=O)NCc2ccco2)N(Cc2ccco2)C(=O)CNC(=O)c2ccco2)cc1 (stereo not drawn) ?
Sm TGR inh: 45µM*; SARS PLP yeast: -10%

Results for COc1ccc2c3c([nH]c2c1)C(C)NCC3 (stereo not drawn) ?
Sm TGR inh: 11µM*; SARS PLP yeast: -1%

Results for COc1ccc(NC(=O)c2c(NCc3cccs3)sc3c2CCCCC3)c(OC)c1 ?
Sm TGR inh: 5.6µM*

Results for O=C(NC1CC(=O)N(c2ccc(Cl)cc2)C1)c1cc2ccccc2o1 (stereo not drawn) ?
Sm TGR inh: 8%

Results for COc1ccc(CCN(C)Cc2c(O)ccc3cc(Br)ccc23)cc1OC ?
Sm TGR inh: 4µM*; SARS PLP yeast: 1%

Results for O=C(O)C(c1ccccc1)N1C(=O)/C(=C\c2ccc(-c3ccc(Br)cc3)o2)SC1=S (stereo not drawn) ?
Sm TGR inh: inconclusive; SARS PLP yeast: 0%

Results for Cc1c2cnn(CC(=O)NC(C)C)c(=O)c2c(C)n1Cc1cccc(Cl)c1 ?
Sm TGR inh: -1%

Results for COc1ccc(C)cc1NC1=C(Cl)C(=O)N(C2CCCCC2)C1=O ?
Sm TGR inh: 45µM*; SARS PLP yeast: -21%

How did O=C(NCCCN1CCOCC1)c1ccccc1 do in these assays?
Sm TGR inh: -4%; SARS PLP yeast: 5%

What do the screens show for `CCOC(=O)c1ccc(N2C(=O)C=CC2=O)cc1`?
Sm TGR inh: 0.5µM*; SARS PLP yeast: -27%

How did Cc1cc([N+](=O)[O-])nn1CC(=O)Nc1ccc(F)cc1 do in these assays?
Sm TGR inh: -6%; SARS PLP yeast: 1%

What do the screens show for `O=C(OCn1ncc(Cl)c(Cl)c1=O)c1cccc(C(F)(F)F)c1`?
Sm TGR inh: 5.6µM*; SARS PLP yeast: -31%

What do the screens show for `COc1ccc(NC(=O)c2sc3nc(C)c(C(=O)Nc4ccc(C)cc4C)c(-c4ccc(C)o4)c3c2N)cc1`?
Sm TGR inh: 9%

What do the screens show for `COc1cccc(C(=O)c2ncc(C(F)(F)F)cc2Cl)c1`?
Sm TGR inh: 50µM*; SARS PLP yeast: -1%

What do the screens show for `CCOc1ccc(C(=O)NC(=S)Nc2ncccc2C)cc1[N+](=O)[O-]`?
Sm TGR inh: 15%; SARS PLP yeast: 26%

How did O=C(CCc1cn(Cc2ccc(F)cc2)c2ccccc12)NCCc1ccc(Cl)cc1 do in these assays?
Sm TGR inh: 8%

How did CC(=O)N(C)c1ccc(NC(=S)Nc2ccccc2)cc1 do in these assays?
Sm TGR inh: -32%; SARS PLP yeast: 4%

Results for COc1cc(O)oc1C=Nc1ccc(Cl)cc1 ?
Sm TGR inh: -10%; SARS PLP yeast: -1%

What do the screens show for `c1ccc(-c2nnsc2-c2ncc[nH]2)cc1`?
Sm TGR inh: 3%; SARS PLP yeast: 1%

What do the screens show for `Cc1nc(C)c(C(=O)C2=C(O)C(=O)N(CCN(C)C)C2c2ccco2)s1` (stereo not drawn)?
Sm TGR inh: -19%; SARS PLP yeast: 0%

What do the screens show for `Cc1ccc(S(=O)(=O)Nc2nc3n(n2)C(c2ccccc2Cl)C=C(c2ccccc2)N3)cc1` (stereo not drawn)?
Sm TGR inh: 2%

How did CCS(=O)(=O)N1CC(=O)N(c2cc(Cl)ccc2C)C(C)(C(=O)NC2CCCCCC2)C1 (stereo not drawn) do in these assays?
Sm TGR inh: 0%

Results for CN1CCN(c2ccc(NC(=S)NC(=O)/C=C/c3ccco3)cc2)CC1 ?
Sm TGR inh: 50µM*; SARS PLP yeast: 5%

What do the screens show for `Cc1ccc(OCc2nnc(SCC(N)=O)n2N)cc1`?
Sm TGR inh: 9%; SARS PLP yeast: 0%

How did COc1ccc(CNC(=O)CSc2cccc3cccnc23)cc1 do in these assays?
Sm TGR inh: 5%; SARS PLP yeast: 1%

How did Cc1cccc(NC(=O)CSc2nnc(-c3ccco3)c(-c3ccco3)n2)c1C do in these assays?
Sm TGR inh: 3.5µM*; SARS PLP yeast: -1%

How did CCc1cccc(C)c1NC(=O)C1CCCN1S(=O)(=O)c1cccc2nsnc12 (stereo not drawn) do in these assays?
Sm TGR inh: 0%

Results for CC/C=C\[C@H](O)[C@H](O)C1=C(C)C(=O)[C@]2(O1)C(=O)N[C@@](OC)(C(=O)c1ccccc1)C2O (stereo partly drawn) ?
Sm TGR inh: 40µM*; SARS PLP yeast: 1%

How did CC(C(=O)N(C)C1CCS(=O)(=O)C1)N1C(=O)/C(=C/c2ccc(F)cc2)SC1=S (stereo not drawn) do in these assays?
Sm TGR inh: -27%; SARS PLP yeast: -3%

What do the screens show for `Cc1c(C(=O)NCc2ccc(Cl)cc2)sc2nc3n(c(=O)c12)CCCCC3`?
Sm TGR inh: 35µM*

Results for COc1ccc(OCc2nc(N)nc(Nc3ccccc3OC)n2)cc1 ?
Sm TGR inh: inconclusive; SARS PLP yeast: -5%

How did C=CCNC(=S)Nc1ccc(C)c(S(=O)(=O)N2CCCCC2)c1 do in these assays?
Sm TGR inh: 35µM*; SARS PLP yeast: -1%

How did c1ccc(COc2cccc(CNCc3cccnc3)c2)cc1 do in these assays?
SARS PLP yeast: 0%

What do the screens show for `CC(=C\C(=O)O)/C(=C/c1ccc(C)o1)C(=O)O`?
Sm TGR inh: 32µM*; SARS PLP yeast: 2%

What do the screens show for `O=C(Cn1c(=O)n(Cc2ccc3c(c2)OCO3)c(=O)c2ccccc21)Nc1cccc(Cl)c1`?
Sm TGR inh: 10%

What do the screens show for `O=C(NC(NNc1ccc([N+](=O)[O-])cc1)(C(F)(F)F)C(F)(F)F)c1ccc(Cl)cc1`?
Sm TGR inh: 22µM*; SARS PLP yeast: -28%

What do the screens show for `CC(C)CN(Cc1c(O)ccc2ccccc12)CC(C)C`?
SARS PLP yeast: -1%

What do the screens show for `Cc1cc2oc(=O)cc(-c3ccccc3)c2c(C)c1-c1ccc(O)cc1`?
SARS PLP yeast: -78%

How did O=C(O)CCC(=O)c1ccc(-c2ccccc2)cc1 do in these assays?
Sm TGR inh: -1%; SARS PLP yeast: 3%

How did Cn1c(-c2ccc([N+](=O)[O-])cc2)nc2ccccc21 do in these assays?
SARS PLP yeast: -1%

What do the screens show for `CC(C)CN1C(=O)NC(NC(=O)c2cccs2)(C(F)(F)F)C1=O` (stereo not drawn)?
Sm TGR inh: 7%; SARS PLP yeast: -5%

How did Oc1cccc(C=Nc2cccc3ccccc23)c1O do in these assays?
Sm TGR inh: 7.9µM*; SARS PLP yeast: -6%

Results for COc1ccc(-n2c(CCC(=O)O)ccc2-c2ccccc2)c(OC)c1 ?
Sm TGR inh: 8.9µM*

Results for COc1ccc(NC(=O)C2CCC(CNS(=O)(=O)c3cccc4nsnc34)CC2)cc1OC (stereo not drawn) ?
Sm TGR inh: 2%

Results for COc1ccc(C2(CNC(C)=O)CCCC2)cc1OC ?
Sm TGR inh: 49%; SARS PLP yeast: 8%

What do the screens show for `N#Cc1ccccc1S(=O)(=O)N1CCCC(c2nc3c(nnn3Cc3cccc(Cl)c3)c(=O)[nH]2)C1` (stereo not drawn)?
Sm TGR inh: -8%

Results for CCOc1cccc(CC(=O)NCc2ccc3c(c2)CCN3C(=O)c2cccc(C)c2)c1OCC ?
Sm TGR inh: 0%

Bioassay records deposited in PubChem BioAssay by National Center for Advancing Translational Sciences (NCATS).
